Data reported in PubChem BioAssay (EPA / NIEHS).
“And” between values parts separate entries of the source, which are not always exact repeats. Equal values may be shown once. More than one record can exist for a structure, and the calls need not agree. The source made the active and inactive calls. The calls were made as follows: active = hit-call score of the fitted dose curve at least 0.9, where 1 is the maximum; inactive = score below 0.9.

How the values were obtained:
[1] = BSK_CASM3C_SRB: Viability Assessment in the BioMAP Diversity Plus: CASM3C Assay (AID 2283050); conditions: primary human coronary artery smooth muscle cells;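 also: total protein by SRB staining as cytotoxicity measure in parallel cultures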
[2] = read-out: Thrombomodulin, THBD (gene 7056); assay: BSK_CASM3C_Thrombomodulin: BioMAP Diversity Plus: CASM3C Assay for Thrombomodulin Biomarker Activity (AID 2283051); conditions: primary human coronary artery smooth muscle cells; actives raise or lower the signal;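 also: thrombomodulin protein level measured by ELISA 24 h after dosing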
[3] = read-out: Tissue Factor, F3 (gene 2152); assay: BSK_CASM3C_TissueFactor: BioMAP Diversity Plus: CASM3C Assay for Tissue Factor Biomarker Activity (AID 2283052); conditions: primary human coronary artery smooth muscle cells; actives raise or lower the signal;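 also: cell surface tissue factor protein level read by ELISA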
[4] = read-out: Interferon-gamma inducible Protein 10 (IP10), CXCL10 (gene 3627); assay: BSK_hDFCGF_IP10: BioMAP Diversity Plus: hDFCGF Assay for Interferon-gamma inducible Protein 10 (IP10) Biomarker Activity (AID 2283053); conditions: primary human foreskin fibroblasts; actives raise or lower the signal
Procedure, shortened: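 Primary foreskin fibroblasts, human; 24 h compound exposure; IP-10 by ELISA; bidirectional fit vs DMSO.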

[5] = read-out: Urokinase-type plasminogen activator receptor (uPAR), PLAUR (gene 5329); assay: BSK_CASM3C_uPAR: BioMAP Diversity Plus: CASM3C Assay for Urokinase-type plasminogen activator receptor (uPAR) Biomarker Activity (AID 2283054); conditions: primary human coronary artery smooth muscle cells; actives raise or lower the signal;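 also: cell-surface uPAR protein level quantified by ELISA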
[6] = read-out: Vascular cell adhesion molecule 1 (VCAM1), VCAM1 (gene 7412); assay: BSK_CASM3C_VCAM1: BioMAP Diversity Plus: CASM3C Assay for Vascular cell adhesion molecule 1 (VCAM1) Biomarker Activity (AID 2283055); conditions: primary human coronary artery smooth muscle cells; actives raise or lower the signal;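 also: VCAM-1 protein level quantified by ELISA on the cells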
[7] = read-out: Collagen III, COL3A1 (gene 1281); assay: BSK_hDFCGF_CollagenIII: BioMAP Diversity Plus: hDFCGF Assay for Collagen III Biomarker Activity (AID 2283056); conditions: primary human foreskin fibroblasts; actives raise or lower the signal
Procedure, shortened: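 Response relative to DMSO, fitted in both directions, reflects ELISA-measured collagen III in human primary skin fibroblasts 24 h after compound addition.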

[8] = read-out: Epidermal growth factor receptor (EGFR), EGFR (gene 1956); assay: BSK_hDFCGF_EGFR: BioMAP Diversity Plus: hDFCGF Assay for Epidermal growth factor receptor (EGFR) Biomarker Activity (AID 2283057); conditions: primary human foreskin fibroblasts; actives raise or lower the signal
Procedure, shortened: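 hDFCGF system, primary human foreskin fibroblasts; compound 24 h; EGFR measured by ELISA; DMSO = negative control/baseline; bidirectional fitting.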

[9] = read-out: Interleukin-8 (IL8), CXCL8 (gene 3576); assay: BSK_hDFCGF_IL8: BioMAP Diversity Plus: hDFCGF Assay for Interleukin-8 (IL8) Biomarker Activity (AID 2283058); conditions: primary human foreskin fibroblasts; actives raise or lower the signal
Procedure, shortened: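 Fibroblast monolayers (human foreskin, hDFCGF) received test chemical for 24 h before ELISA detection of IL-8; either increases or decreases relative to DMSO count as activity.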

[10] = BSK_hDFCGF_Proliferation: Cell Proliferation Assessment in the BioMAP Diversity Plus: hDFCGF Assay (AID 2283059); conditions: primary human foreskin fibroblasts;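 also: curves fitted for both rise and fall of signal versus DMSO baseline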
Procedure, shortened: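 Total protein read at 560 nm after 0.1% SRB staining of TCA-fixed human skin fibroblasts, […]. Activity is fitted in both directions relative to DMSO as baseline.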

[11] = read-out: Macrophage colony-stimulating factor (MCSF), CSF1 (gene 1435); assay: BSK_hDFCGF_MCSF: BioMAP Diversity Plus: hDFCGF Assay for Macrophage colony-stimulating factor (MCSF) Biomarker Activity (AID 2283060); conditions: primary human foreskin fibroblasts; actives raise or lower the signal
Procedure, shortened: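 fibroblasts (human foreskin, primary), 24 h post-dose; M-CSF by ELISA; bidirectional fit, DMSO = baseline.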

[12] = BSK_hDFCGF_SRB: Viability Assessment in the BioMAP Diversity Plus: hDFCGF Assay (AID 2283061); conditions: primary human foreskin fibroblasts;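 also: cells exposed to compound for 24 h before the read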
Procedure, shortened: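 SRB-based viability read on primary human skin fibroblasts at 24 h: TCA fixation, 0.1% dye, 560 nm. Gain or loss of signal is fitted against the DMSO negative control.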

[13] = read-out: TIMP metallopeptidase inhibitor 1 (TIMP1), TIMP1 (gene 7076); assay: BSK_hDFCGF_TIMP1: BioMAP Diversity Plus: hDFCGF Assay for TIMP metallopeptidase inhibitor 1 (TIMP1) Biomarker Activity (AID 2283062); conditions: primary human foreskin fibroblasts; actives raise or lower the signal
Procedure, shortened: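 Bidirectional curve fitting against DMSO baseline yielded this endpoint, based on ELISA detection of TIMP-1 in primary human foreskin fibroblasts exposed to compound for 24 h.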

[14] = read-out: Monokine induced gamma interferon (MIG), CXCL9 (gene 4283); assay: BSK_hDFCGF_MIG: BioMAP Diversity Plus: hDFCGF Assay for Monokine induced gamma interferon (MIG) Biomarker Activity (AID 2283063); conditions: primary human foreskin fibroblasts; actives raise or lower the signal
Procedure, shortened: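 Endpoint derived by bidirectional fitting relative to DMSO; MIG quantified via ELISA in primary human foreskin fibroblasts harvested 24 h after dosing.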

[15] = read-out: Matrix Metallopeptidase 1 (MMP1), MMP1 (gene 4312); assay: BSK_hDFCGF_MMP1: BioMAP Diversity Plus: hDFCGF Assay for Matrix Metallopeptidase 1 (MMP1) Biomarker Activity (AID 2283064); conditions: primary human foreskin fibroblasts; actives raise or lower the signal
Procedure, shortened: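 Primary human foreskin fibroblasts exposed to chemicals for 24 h; MMP1 measured by ELISA. Cytotoxicity tracked by SRB staining in parallel cultures; bidirectional fit relative to DMSO.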

[16] = read-out: Plasminogen activator inhibitor-1 (PAI1), SERPINE1 (gene 5054); assay: BSK_hDFCGF_PAI1: BioMAP Diversity Plus: hDFCGF Assay for Plasminogen activator inhibitor-1 (PAI1) Biomarker Activity (AID 2283066); conditions: primary human foreskin fibroblasts; actives raise or lower the signal
Procedure, shortened: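 Primary dermal fibroblasts (human foreskin), hDFCGF system; compound 24 h; PAI-1 by ELISA; bidirectional fit vs DMSO control.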

[17] = read-out: Intercellular Adhesion Molecule 1 (ICAM1), ICAM1 (gene 3383); assay: BSK_KF3CT_ICAM1: BioMAP Diversity Plus: KF3CT Assay for Intercellular Adhesion Molecule 1 (ICAM1) Biomarker Activity (AID 2283067); conditions: primary human keratinocytes with fibroblasts; actives raise or lower the signal
Procedure, shortened: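 Bidirectional curve fitting against a DMSO baseline was applied to ICAM-1 ELISA signal from primary human skin co-cultures harvested 24 h after treatment, with SRB staining of parallel wells for overt cytotoxicity.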

[18] = read-out: Interferon-gamma inducible Protein 10 (IP10), CXCL10 (gene 3627); assay: BSK_KF3CT_IP10: BioMAP Diversity Plus: KF3CT Assay for Interferon-gamma inducible Protein 10 (IP10) Biomarker Activity (AID 2283068); conditions: primary human keratinocytes with fibroblasts; actives raise or lower the signal
Procedure, shortened: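 Human keratinocyte plus foreskin fibroblast primary co-culture exposed to test chemical for 24 h; IP-10 measured by ELISA. Concentration-response fitted bidirectionally against DMSO control as baseline.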

[19] = BSK_KF3CT_SRB: Viability Assessment in the BioMAP Diversity Plus: KF3CT Assay (AID 2283069); conditions: primary human keratinocytes with fibroblasts;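 also: total protein by sulforhodamine B staining as a cytotoxicity measure; fitted for both signal gain and loss against DMSO baseline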
Procedure, shortened: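 Human keratinocyte and foreskin fibroblast co-culture exposed to chemical for 24 h. Total protein measured in parallel cultures by 0.1% sulforhodamine B staining after 10% TCA fixation, read at 560 nm; bidirectional fit relative to DMSO.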

[20] = read-out: Vascular cell adhesion molecule 1 (VCAM1), VCAM1 (gene 7412); assay: BSK_hDFCGF_VCAM1: BioMAP Diversity Plus: hDFCGF Assay for Vascular cell adhesion molecule 1 (VCAM1) Biomarker Activity (AID 2283065); conditions: primary human foreskin fibroblasts; actives raise or lower the signal
Procedure, shortened: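 Measured after 24 h chemical treatment of primary human skin fibroblasts, VCAM-1 was detected by ELISA and concentration-response analysed in both directions versus DMSO vehicle.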

Measured: AC50

OCC(F)(OC(F)(F)C(F)(OC(F)(F)C(F)(F)C(F)(F)F)C(F)(F)F)C(F)(F)F (centres undefined)
inactive: [1] | [2] | [3] | [5] | [6] | [8] | [9] | [16]
active: [4] 2.4 µM and 2.74 µM | [7] 2.23 µM and 1.98 µM | [8] 5.4 µM | [9] 5.05 µM | [10] 4.48 µM and 4.13 µM | [11] 2.34 µM and 1.91 µM | [12] 6.02 µM and 5.36 µM | [13] 3.33 µM | [14] 2.24 µM and 2.52 µM | [15] 4.57 µM and 4.92 µM | [16] 6.18 µM | [17] 4.83 µM and 3.33 µM | [18] 5.01 µM and 4.55 µM | [19] 5.66 µM and 4.19 µM

OCCN1CCOCC1
active: [3] 2.22 µM
inactive: [1] | [2] | [4] | [5] | [6] | [7] | [8] | [9] | [10] | [11] | [12] | [13] | [14] | [15] | [20] | [16] | [17] | [18] | [19]

NC(=O)c1c(Cl)cccc1Cl
inactive: [1] | [2] | [3] | [4] | [5] | [6] | [7] | [8] | [9] | [10] | [11] | [12] | [13] | [14] | [15] | [16] | [17] | [18] | [19]

COc1ccccc1NC(=O)CC(C)=O
inactive: [1] | [2] | [3] | [4] | [5] | [6] | [7] | [8] | [9] | [10] | [11] | [12] | [13] | [14] | [15] | [16] | [17] | [18] | [19]

c1ccc2c(c1)-c1ccc3ccc4cccc5cc-2c1c3c45
inactive: [1] | [2] | [3] | [4] | [5] | [6] | [7] | [8] | [9] | [10] | [12] | [13] | [14] | [15] | [16] | [17] | [18] | [19]
active: [11] 86.5 nM

O=C(O)C(F)(F)C(F)(F)C(F)(F)C(F)(F)C(F)(F)C(F)(F)C(F)(F)C(F)F
active: [7] 10.7 µM | [12] 20.1 µM and 15.8 µM
inactive: [1] | [2] | [3] | [4] | [5] | [6] | [7] | [8] | [9] | [10] | [11] | [13] | [14] | [15] | [16] | [17] | [18] | [19]
